Compound activity as filed in PubChem BioAssay.
A selection: hits, their analogues and other compounds. The true share with any hit is near 4.7%.
PfHsp90 yeast 2: inhibits growth of yeast expressing Plasmodium falciparum Hsp90 | S. cerevisiae expressing PfHsp90, BacTiter-Glo ATP, 48 h; yeast lacking PDR1 and PDR3 efflux regulators | inhibition, % at 9.4 µM | hit rate 0.32% among 310,000;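 active = every replicate shows inhibition above about 80%, whatever the replicate mean, limit read from the data; inconclusive = mean inhibition reaches the set limit but some replicate falls short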;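 note: 0% = DMSO neutral controls and 100% = 20 µM radicicol positive controls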
SKKanGAS inh: SKKanGAS growth inhibition; S. pyogenes SKKanGAS, kanamycin growth, BacTiter-Glo, 6 h; inhibition, % at 7.5 µM; hit rate 1.3% among 300,000; AID 1662;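 active = mean replicate score, as percent of positive control median, at least 50; inconclusive = mean below 50 but one replicate at or above 50; inactive = mean and every replicate below 50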;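 note: strain carries kanamycin resistance gene driven by streptokinase promoter and grows in 40 µg/ml kanamycin; loss of luminescence reflects streptokinase promoter inhibition or plain growth inhibition; 0% = median of DMSO wells and 100% = positive control at its reference dose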
TIM10 inh: inhibits growth of TIM10 yeast strain. S. cerevisiae TIM10 strain growth, BacTiter-Glo luminescence, 24 h. inhibition, % at 10 µM. hit rate 1.4% among 330,000;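 active = inhibition of 40% or more at the single tested concentration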;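 note: wild-type TIM10 isogenic control strain grown at permissive 25 °C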
tim10-1 inh: growth inhibitors of tim10-1 mutant yeast | S. cerevisiae tim10-1 ts strain growth, BacTiter-Glo, 24 h | hit rate 2.2% among 330,000 | inhibition, % at 20 µM | AID 463190;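 active = inhibition of at least 40%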;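 note: mutant grown at 25 °C; 0% = DMSO wells with yeast and 100% = wells holding no yeast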
tim23-1 inh: tim23-1 yeast growth inhibition | inhibition, % at 20 µM | S. cerevisiae tim23-1 growth, BacTiter-Glo luminescence, 24 h | AID 463212 | hit rate 1.3% among 330,000;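 active = growth inhibition of the mutant yeast at or above 50%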;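 note: temperature-sensitive mutant grown at 25 °C; plate controls were DMSO-treated mutant yeast for no effect and medium wells lacking yeast for full effect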
Calb FLC: C. albicans growth modulation with fluconazole; C. albicans CaCi-2 (fluconazole-resistant clinical isolate) + fluconazole, Alamar Blue growth, 48 h; growth inhibition, % (no concentration beside the values); hit rate 0.57% among 300,000;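 active = growth inhibition above about 58% in most replicates, limit read from the data, passing the limit was not always enough; inconclusive = exactly half the replicates above a set limit; inactive = most replicates below a set limit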;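 note: all wells also contain fluconazole at 8 µg/ml as a sub-toxic cotreatment; 0% = median of DMSO wells and 100% = median of geldanamycin control wells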
Starred values were filed as active, the others as inactive; ? = inconclusive; . = no result shown.

SMILES	PfHsp90 yeast 2	SKKanGAS inh	TIM10 inh	tim10-1 inh	tim23-1 inh	Calb FLC
CCCc1nc(SCC(=O)N2CCCCCC2)c2c(=O)n(C)c(=O)n(C)c2n1	.	50*	.	.	.	-11
Cc1cccc2sc(NC(=O)c3ccc(NS(=O)(=O)c4cccs4)cc3)nc12	-10	79*	0	16	18	3
O=[N+]([O-])c1ccc(Nc2nc(N3CCOCC3)nc(N3CCOCC3)n2)cc1	-17	3	13	14	19	4
COc1cc(CN2CCC(C(=O)NCC(C)(C)CN(C)C)CC2)ccc1OCc1ccccc1	-4	-3	-6	-8	-4	6
c1ccc(CN2CCN(c3nc(-c4ccccc4)nc4ccccc34)CC2)cc1	-13	32	18	40	9	0
Cc1conc1NC(c1cccs1)c1ccc2cccnc2c1O (stereo unspecified)	.	100*	-32	26	36	87*
NC(=S)n1[nH]c(-c2ccccc2)c(N=Nc2ccccc2C(=O)N2CCOCC2)c1=O	-18	-17	21	20	16	100*
Clc1cccc(-c2ccc(C3Nc4cccc5cccc(c45)N3)o2)c1	18	.	13	34	43	.
COc1ccc(S(=O)Cc2ccc(C(=O)NCc3cccc(OC)c3)o2)cc1 (stereo unspecified)	-22	2	-6	15	9	-17
Cc1cccc(NC(=O)C2SC(=Nc3c(C)cccc3C)C(C(=O)N3CCOCC3)=C2N)c1 (stereo unspecified)	26	94*	9	14	1	16
CN(Cc1cnn(C)c1)Cc1nc(-c2ccc(Cl)cc2)no1	10	-4	-2	6	14	-2
Nc1nc(Sc2c([N+](=O)[O-])cc(C(F)(F)F)cc2[N+](=O)[O-])n[nH]1	-2	5	17	9	5	7
Cc1ccc(NS(=O)(=O)c2cccc3cccnc23)cc1Cl	-6	7	7	5	10	-8
CCC(CC)NC(=O)c1oc2ccccc2c1COc1ccccc1	19	52*	2	28	18	-5
CCC(C(=O)O)n1c2ccccc2c2cn[nH]c(=O)c21 (stereo unspecified)	10	-1	2	13	-8	2
Cc1c(C(=O)N(Cc2ccccc2)Cc2cccs2)cnn1-c1ccc(Cl)cc1	105*	25	-2	18	7	9
O=[N+]([O-])c1ccc(Cl)c2c1C1C=CCC1C(c1ccccn1)N2 (stereo unspecified)	9	10	30	39	22	23
Oc1cccc(Nc2ncnc3c2oc2ccccc23)c1	7	3	10	16	13	91*
Cc1ccsc1/C=C/c1ccc2cccc(O)c2n1	-14	101*	11	24	30	29
CCOC(=O)C1CCN(C(=O)c2cc3c(ccc4ccccc43)o2)CC1	-4	-8	-8	27	27	-4
O=C(CNc1cccc2ccccc12)N/N=C/c1ccc[nH]1	14	50*	7	-13	-5	0
CC1(C)N=C(SCC(=O)Nc2ccc(Cl)cc2Cl)C(c2ccccc2)=N1	99*	3	12	22	20	8
Cc1cc(C)nc(NS(=O)(=O)c2ccc(NC(=O)COc3ccccc3)cc2)n1	.	5	-5	8	13	79*
O=C(CNCCc1ccc(F)cc1)Nc1cc(F)ccc1F	-1	9	0	23	-9	.
O=c1c2ccccc2n(Cc2ccc(Cl)cc2)c(=O)n1Cc1ccco1	11	13	2	17	15	?
SMILES	PfHsp90 yeast 2	SKKanGAS inh	TIM10 inh	tim10-1 inh	tim23-1 inh	Calb FLC
CC(C)OC(=O)/C(C#N)=C/c1cn(C)c2ccccc12	-3	-14	27	20	18	3
O=C(C[n+]1cc(-c2ccc(Cl)c(Cl)c2)n2c1CCC2)N1c2ccccc2Sc2ccccc21	-24	-29	4	5	-14	107*
CC1CCc2c(C(=O)Nc3ccccn3)csc2C1 (stereo unspecified)	9	8	13	7	40	-9
O=C(COC(=O)/C=C/c1ccccc1F)Nc1nnc(-c2ccccc2)o1	.	68*	-7	-4	4	48
CCOCCOC(=O)c1cccc(NC(=O)OCC)c1	8	-4	13	30	35	-5
Cc1nn(C)cc1S(=O)(=O)NCc1ccccc1Cl	21	-13	-2	0	15	.
COCCCN(C(=O)Nc1ccc(C)c(C)c1)C(C)c1ccccn1 (stereo unspecified)	20	-2	-2	25	15	-8
O=C(COc1ccc(Cl)cc1)Nc1ncc([N+](=O)[O-])s1	-7	-3	.	.	.	98*
Cc1ccc(-n2c(-c3ccccc3)c[n+]3c2CCC3)cc1	0	-2	-1	-9	4	96*
Cc1cc(CN(C)C(=O)c2ccc(OC3CCN(CCc4ccccc4)CC3)cc2)on1	-11	-2	4	15	10	-3
CC12CCC(=O)C=C1CCC1C2C(O)CC2(C)C1CCC2(O)C(=O)COC(=O)COCC(=O)O (stereo unspecified)	1	.	.	.	.	.
O=C(NCCNC(=O)C(c1ccccc1)c1ccccc1)c1ccco1	-30	-6	4	10	12	111*
CN(C)S(=O)(=O)c1cccc(NC(=S)NC2CCCCC2)c1	.	-3	14	26	17	-39
CC(=O)Oc1ccc2ccc3ccc(C(C)=O)cc3c2c1	-28	.	.	.	.	.
O=C(CCn1cccn1)N1CCCC(N2CCN(c3cccc(Cl)c3)CC2)C1 (stereo unspecified)	28	3	-1	2	2	7
Cc1ccc(N(CC(=O)NCC2CCCO2)C(=O)CCC(=O)Nc2nccs2)cc1 (stereo unspecified)	10	-3	4	14	13	3
CC(C)(C)c1ccc(-c2cc(C(=O)NNC(=O)Nc3ccccc3)c3ccccc3n2)cc1	11	56*	9	30	0	-5
CCN1C(=O)/C(=C/N(C)c2ccccc2)OC1=S	10	4	-19	9	6	10
O=C(C1=C(O)C(=O)N(c2ccccc2)C1c1ccc([N+](=O)[O-])cc1)c1cccs1 (stereo unspecified)	-10	59*	-13	8	27	41
COc1ccc(/C=C/C(=O)NC(=S)NNC(=O)c2cc(OC)c(OC)c(OC)c2)cc1OC	.	89*	30	21	16	18
Cc1ccc(NC(=O)c2ccc(COc3ccccc3)o2)nc1	-15	6	-1	24	10	-6
